Source: PubChem BioAssay AID504339 (National Center for Advancing Translational Sciences (NCATS), 2011)
The campaign covered roughly 390,000 compounds. About 17,000 (4.4%) were called active. Not shown: some 8% with an inconclusive outcome. This is one part of a sample in which actives are shown more often than they occur. Calls come from the whole dose curve; as a rule, active = well fitted inhibition curve with a large enough effect; inconclusive = small, poorly fitted or top-dose-only effect; inactive = no such curve, though single readings can be large or run the other way.

What follows are compounds tested against Lysine-specific demethylase 4A (Homo sapiens) (UniProt O75164) (assay: qHTS Assay for Inhibitors of JMJD2A-Tudor Domain). Conditions: AlphaScreen JMJD2A-Tudor / H3K4me3 peptide binding; series mostly up to 114 µM; activity change, negative = inhibition: at the top concentration.
Chain of Lysine-specific demethylase 4A (Homo sapiens) (O75164 whole entry, looked up, the tested form may be a part): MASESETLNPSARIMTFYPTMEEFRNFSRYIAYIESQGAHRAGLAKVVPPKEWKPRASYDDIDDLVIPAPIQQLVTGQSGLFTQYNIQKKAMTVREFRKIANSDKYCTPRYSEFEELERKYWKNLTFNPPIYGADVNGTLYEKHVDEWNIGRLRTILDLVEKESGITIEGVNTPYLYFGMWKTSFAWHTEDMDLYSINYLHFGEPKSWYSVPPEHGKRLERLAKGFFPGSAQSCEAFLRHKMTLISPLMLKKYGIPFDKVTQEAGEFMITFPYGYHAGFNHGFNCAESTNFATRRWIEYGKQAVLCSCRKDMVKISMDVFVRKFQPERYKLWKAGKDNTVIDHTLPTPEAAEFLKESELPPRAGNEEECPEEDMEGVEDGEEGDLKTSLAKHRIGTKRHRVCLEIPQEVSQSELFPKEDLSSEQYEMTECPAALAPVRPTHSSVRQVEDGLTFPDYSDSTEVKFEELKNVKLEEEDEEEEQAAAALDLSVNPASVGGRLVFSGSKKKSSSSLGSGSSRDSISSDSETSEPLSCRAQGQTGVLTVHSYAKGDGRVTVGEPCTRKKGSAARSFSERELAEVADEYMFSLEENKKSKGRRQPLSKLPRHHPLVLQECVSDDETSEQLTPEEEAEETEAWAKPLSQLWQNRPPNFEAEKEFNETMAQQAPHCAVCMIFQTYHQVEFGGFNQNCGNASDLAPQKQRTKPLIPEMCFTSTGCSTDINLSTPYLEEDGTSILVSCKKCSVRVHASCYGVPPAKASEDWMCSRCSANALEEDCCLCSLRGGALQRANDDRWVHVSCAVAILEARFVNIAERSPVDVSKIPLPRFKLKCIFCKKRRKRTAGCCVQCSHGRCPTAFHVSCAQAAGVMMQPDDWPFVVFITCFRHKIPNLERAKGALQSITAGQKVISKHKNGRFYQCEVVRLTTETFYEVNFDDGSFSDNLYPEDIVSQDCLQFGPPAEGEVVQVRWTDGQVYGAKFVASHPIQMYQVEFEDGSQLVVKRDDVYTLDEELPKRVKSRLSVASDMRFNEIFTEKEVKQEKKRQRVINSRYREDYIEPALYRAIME
% is set by controls: 0 for no effect and ±100 for the full control effect; potency is the fitted concentration of half-maximal effect.
Note: nearly all actives have a fitted effect of over 50% in size.

Activity change, negative = inhibition, inactive:
FC(F)(F)c1cc(Nc2nc3ccccc3c3nncn23)ccc1Cl -8.56%
CCn1c(SCC(=O)NC2=NCCS2)nnc1C(C)NC(=O)c1ccccc1F (stereo not drawn) 0.714%
COc1ccc(NC(=O)CCCc2nnc3n(CCC(C)C)c(=O)c4sccc4n23)c(OC)c1 -32.6%
Cc1cc(-c2ccc(C)c(S(=O)(=O)N3c4ccccc4CC3C)c2)on1 (stereo not drawn) 11.7%
Cc1nnc(C)n1-c1ccc(C(=O)Nc2cccc(Br)c2)cc1 -7.42%
COc1cc(NC(=O)c2noc3c2CSc2ccccc2-3)cc(OC)c1OC -1.66%
CC(C)(C)OC(=O)N1CCC(c2c(C(=O)N3CCc4ccccc4C3)cnn2-c2ccc(F)cc2)CC1 -18.4%
COc1ccccc1NC(=O)c1cc(S(=O)(=O)NCCc2ccccc2)ccc1F -22.6%
CCCN(CCC)CCNC(=O)Cn1cnc2sc(C)c(S(=O)(=O)N3CCC(C)CC3)c2c1=O -15.4%
CC(C)C[C@H](NC(=O)N1CC(=O)Nc2ccccc21)C(=O)N[C@H](Cc1ccccc1)C(=O)O -19%
O=S(=O)(Nc1cccc2cccnc12)c1cccc2cccnc12 -32.2%
COc1cc2c(cc1OC)C(COc1ccc(F)cc1)N(C(=O)c1ccccc1F)CC2 (stereo not drawn) -28.7%
CCCCN(C)c1nnc(NC(=O)Nc2ccc(Br)c(C)c2)s1 -17.9%
O=C(c1ccc(F)cc1)N1CCC(n2nnc3ccccc32)CC1 -0.369%
COc1ccc(CCNC(=O)c2cc3cccc4c3n2CC(C)S4)c(OC)c1OC (stereo not drawn) -10.7%
CC(=O)N1CCCc2cc(S(=O)(=O)N3CCC(C(=O)NCc4ccc(F)cc4)CC3)ccc21 -10%
CCCNC(=O)C(CC)n1nc(CC)n2c(cc3oc(C)cc32)c1=O (stereo not drawn) -4%
CCOc1ccc(Nc2nc3c(S(=O)(=O)c4cccc(Cl)c4)nnn3c3ccsc23)cc1 -8.06%
COc1ccc(CN2CCCC(N3CCc4ccccc4C3)C2)c(O)c1 (stereo not drawn) -25.6%
CCOC(=O)c1c(NC(=O)CSc2nccc(=O)[nH]2)sc(C)c1C -13.9%
COc1ccc2c(CNCCc3ccccc3C)c(C(=O)O)n(Cc3ccccc3C)c2c1 -8.42%
O=C(Nc1cccc(-c2nnc(-c3ccccc3)o2)c1)C1CCCO1 (stereo not drawn) -10.7%
COc1ccccc1CCNC(=O)c1cccn1-c1nnc(N2CCCCC2)s1 -26.9%
CC(=O)c1ccc(NS(=O)(=O)c2ccc(-c3cc(C)no3)s2)cc1 -20.1%
O=C(NCC(c1ccc(Cl)cc1)N1CCOCC1)c1ccccc1F (stereo not drawn) 1.32%
O=C1/C(=C/c2coc3ccc(O)cc3c2=O)SC(=S)N1c1ccccc1 -24%
CCN(CC)CCNC(=O)Cn1cnc2sc(C)c(S(=O)(=O)N3CCOCC3)c2c1=O -3.57%
Cc1ccc2c(c1)C(c1ccccc1)N(C(=O)c1ccc(F)cc1)CC(=O)N2 (stereo not drawn) -0.699%
COc1ccc(-c2nc(C)c(CCNC(=O)c3ccc(C(F)(F)F)cc3)s2)cc1OC 3.87%
O=C(CNC(=O)COc1ccccc1)NCCc1ccccn1 -15.4%
Cc1cccc(C(CC(=O)NCC2(c3ccccc3)CCCC2)c2ccccc2)c1O (stereo not drawn) -5.84%
CCCCCCC1(C)NC(c2ccc3c(c2)OCO3)=CC(c2ccccc2O)N1 (stereo not drawn) -14.6% [at 57.1 µM]
CO/N=C(\N)c1ccc([N+](=O)[O-])cc1 -12.4%
CCCCN1C(=O)C(C)=C(C)C1OCCc1ccc(OC)c(OC)c1 (stereo not drawn) -2.62%
COC(=O)Cc1cc(=O)oc2c(C)c(O)ccc12 -6.41%
COc1cc(C(=O)NCCc2csc3nc(-c4ccccc4C)nn23)cc(OC)c1OC -19.2%
CCn1c2ccccc2c2cc(NC(=O)COc3ccc(C)cc3C)ccc21 -4.5%
CN1C(=O)c2ccccc2Sc2ccc(NC(=O)Cc3ccc(Cl)cc3)cc21 -28.3%
CC(=O)N1c2ccc(S(=O)(=O)N(C)CC(=O)N(C)Cc3ccccc3)cc2CC1C (stereo not drawn) -10.5%
CC1CCCCN1S(=O)(=O)CCNC(=O)c1ccccc1 (stereo not drawn) -2.72%
COc1ccc(N2CCN(c3ccc([N+](=O)[O-])cc3Cl)CC2)cc1 -10.3%
Cc1ccc(N2C(=O)CC(Nc3cccc4ccccc34)C2=O)cc1 (stereo not drawn) -16.5%
Cc1cccc(NC(=O)Cn2cc(S(=O)(=O)Cc3ccccc3Cl)c3ccccc32)c1 -14.9%
CCCCc1nn2c(=O)cc(COC(=O)c3ccccc3NC(=O)C(C)(C)C)nc2s1 -11.6%
CCOc1ccc(CCNC(=O)Cn2nc(CC)n3c(cc4sc(CC)cc43)c2=O)cc1OCC -15.6%
CCOc1ccc(S(=O)(=O)Nc2ccc3oc4c(c3c2)CC(C)CC4)cc1 (stereo not drawn) -24.4%
Cc1ccccc1CSc1nc(-c2ccccc2)nc2c1Cc1c(CO)cnc(C)c1O2 4.4%
CCOC(=O)c1ccc(NC(=O)c2nc[nH]c2C(=O)NCc2ccccc2)cc1 -6.99%
Cc1ccccc1Nc1nc(N)nc(CSc2ccccc2)n1 -23.1%
Cc1ccc2c(=O)c(C(=O)c3ccc(Cl)cc3)cn(CC(=O)NC3CCCCC3)c2n1 -14.6%
CC(=O)c1c(C)n(S(=O)(=O)c2ccc(Cl)cc2)c2ccc(NS(=O)(=O)c3ccc(Cl)cc3)cc12 -18%
Cc1ccc(OCCSc2nc(C)c(Cc3ccccc3)c(=O)[nH]2)cc1 -6.6%
CCOc1ccc(S(=O)(=O)N(CC(=O)NCCSCc2ccc(C)cc2)c2ccccc2)cc1 -10%
COc1ccc(CC(=O)Nc2ccc(-c3nc4ccccc4s3)c(C)c2)cc1 -18.3%
Cc1ccc(-c2cc(C(=O)Oc3ccccc3Cl)no2)cc1C 101%
COc1ccc(-n2c(SCC(N)=O)nc3c(oc4ccccc43)c2=O)cc1 -1.45%
Cc1ccc(CN(C(=O)c2ccccc2[N+](=O)[O-])c2ccccn2)cc1 -12.6%
OC(COc1ccccc1)CN1CCN(c2cccc(Cl)c2)CC1 (stereo not drawn) -26.4%
Cc1cc(C)cc(C(=O)N2CCN=C2SCc2ccc([N+](=O)[O-])cc2)c1 -25.3%
CCOc1ccccc1NC(=O)C1=C(C)Nc2ncnn2C1c1ccc(NC(C)=O)cc1 (stereo not drawn) -9.27%
Cc1cc(Nc2ccc(N3CCOCC3)cc2)c2cccc(C)c2n1 -25.5%
OC[C@@H]1O[C@H](n2cnc3c(SCc4ccccc4)ncnc32)[C@H](O)[C@H]1O -6.38%
CCN(C(=O)CSc1nnc(C)n2c1cc1occc12)c1ccccc1 -21.2%
Cc1ccc(NC(=O)c2cccnc2C(=O)Nc2ccc(C)cc2)cc1 -17.7%
COc1ccccc1CNC(=O)CCCn1c(=O)c2ccccc2n(CC(=O)Nc2ccc(C)cc2Cl)c1=O -10.2%
Cc1ccc(COc2ccc(/C=N/NC(=O)CN3CCCCC3)cc2)cc1 -22.4%
NC(=O)c1ccc(CN2CCC(Cc3ccccc3)CC2)cc1 -11.7%
Cc1c(CCNC(=O)c2ccc(C(F)(F)F)cc2)sc2nc(-c3ccc(F)cc3)nn12 -12%
Cc1cccc(-n2c(=O)c3c(c4cc(C)ccc4n3C)n(CC(=O)Nc3ccccc3Cl)c2=O)c1 -15.5%
Cc1ccc(-c2nn(CCC(=O)Nc3ccc(Cl)c(Cl)c3)c(=O)c3ccccc23)cc1 -14.6%
O=C(NCCCO)C(=O)Nc1c2c(nn1-c1ccccc1)CSC2 6.49%
Cc1c(C(=O)NCc2ccccc2Br)oc2ccc3c(c12)C(=O)CC(C)(C)O3 -20.7%
Cc1ccc(CN2C(=O)SC(Nc3ccccc3)C2=O)cc1 (stereo not drawn) 14.8%
Cc1ccc2c(c1)N(C(=O)Nc1ccc(Br)cc1F)CCO2 -14.1%
COc1ccc2c(c1)c(=O)c(C(=O)c1ccccc1)cn2CC(=O)Nc1ccc2c(c1)OCCO2 -21.2%
CCOC(=O)c1ccccc1CN1C(=O)c2ccccc2S1(=O)=O 7.12%
COc1cc(Cl)c(C)cc1NC(=O)CCc1nc2cccnc2n1Cc1cccs1 -17.5%
COc1ccc(C(=O)NC(=O)CSc2nnc(-c3ccco3)n2-c2ccccc2)cc1 -4.05%
Cc1ccc(-c2cn3cc(C)ccc3n2)cc1 1.5%
O=C(Nc1ccc2nc(SCCOc3ccccc3Cl)sc2c1)c1ccco1 -7.62%
CCN(c1ccc(Cl)cc1)S(=O)(=O)c1nnc(NC(=O)c2ccco2)s1 -22.7%
O=C(CSc1nc(Nc2ccc(F)c(F)c2)c2ccccc2n1)c1ccc(Cl)cc1 -15.7%
Cc1ccc2oc(=O)c3cnn(CC(=O)NCc4ccccc4Cl)c3c2c1 -22.5%

Potency, inactive:
N#Cc1ccc(OC2=NS(=O)(=O)c3ccccc32)cc1

Potency, active:
OCCn1c(-c2ccccc2)csc1=Nc1ccccc1 56.2 µM
CCOn1c(=O)c(=O)n(O)c2ccccc21 44.7 µM
CCCCOc1ccc(CN2C(=O)C(=O)c3cc(Br)cc(C)c32)cc1OC 14.1 µM
Cc1ccc(CN2CCN(c3ncccn3)CC2)c(C)c1 14.1 µM
N#Cc1ccccc1CN1C(=O)S/C(=C/c2cccn2-c2cccc(C(=O)O)c2)C1=O 56.2 µM
C=C1c2c(Cl)ccc(O)c2C(O)=C2C(=O)[C@]3(O)C(O)=C(C(N)=O)C(=O)[C@@H](N(C)C)[C@@H]3[C@@H](O)C12 (stereo partly drawn) 2 µM
Cc1cccc(C)c1OCCN1CCOCC1 28.2 µM
CC1=C/C(=N\OS(=O)(=O)c2ccccc2)C=CC1=O 22.4 µM
O=C1Nc2cc(C(=O)N3CCN(c4ccc(F)cc4)CC3)ccc2NC1CSCc1cccc(F)c1 (stereo not drawn) 20 µM
CC(=NNC(=S)N1CCCCCC1)c1ccccn1 11.2 µM
CC(C)CC(=O)N1CCN(Cc2ccccc2Br)CC1 17.8 µM
C#CCOCCOCCOCCNc1nc(N2CCN(C(=O)[C@H](CCCCN)n3cc([C@@H](N)C(C)CC)nn3)CC2)nc(N2CCN(C(=O)[C@H](Cc3ccc(O)cc3)n3cc([C@@H](N)C(C)CC)nn3)CC2)n1 (stereo partly drawn) 44.7 µM
O=C(Nc1ccc(N2CCOCC2)cc1)c1ccc2c(c1)OCO2 20 µM
CCCN(CCC)c1nc2c(C)cccn2c(=O)c1/C=C1/SC(=S)N(Cc2ccco2)C1=O 35.5 µM
Cc1ccc(-n2c(C)cc(C(=O)CN3C(=O)C(=O)N(C4CCCC4)C3=O)c2C)cc1 31.6 µM
COc1ccc(-c2nn(-c3ccccc3)cc2/C=C2/SC(=S)N(CCCC(=O)O)C2=O)c(C)c1 44.7 µM
O=C(Cn1nc(CNc2ccc(Cl)cc2)[n+]2c1CCCCC2)c1ccc(Cl)cc1 44.7 µM
COCCNC(=S)Nc1cc(S(=O)(=O)N2CCOCC2)ccc1N1CCCCC1 79.4 µM
COc1cccc2c1C(=O)c1c(O)c3c(c(O)c1C2=O)CC(O)(C(C)=NNC(=O)c1ccc(Cl)c(Cl)c1)CC3OC1CC(N)C(O)C(C)O1 (stereo not drawn) 50.1 µM
